The values that follow come from PubChem BioAssay (EPA / NIEHS).

Experiment [1] deals with Cellular tumor antigen p53 (Homo sapiens) (UniProt P04637). The experiment can be described thus: TOX21_p53_BLA_p2_ratio: Tox21 HCT-116 p53 Agonism Beta-lactamase Assay, Ratio, Phase 2 (AID 2283592). The method, boiled down: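 Readout: blue/green (460/530 nm) FRET emission ratio after 2 h CCF4-AM loading at room temperature, excitation 405 nm. HCT116 p53 bla cells, 16 h compound exposure at 37C, 5% CO2; agonist direction fitted against DMSO baseline.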
Chain of Cellular tumor antigen p53 (Homo sapiens) (P04637 whole entry, looked up): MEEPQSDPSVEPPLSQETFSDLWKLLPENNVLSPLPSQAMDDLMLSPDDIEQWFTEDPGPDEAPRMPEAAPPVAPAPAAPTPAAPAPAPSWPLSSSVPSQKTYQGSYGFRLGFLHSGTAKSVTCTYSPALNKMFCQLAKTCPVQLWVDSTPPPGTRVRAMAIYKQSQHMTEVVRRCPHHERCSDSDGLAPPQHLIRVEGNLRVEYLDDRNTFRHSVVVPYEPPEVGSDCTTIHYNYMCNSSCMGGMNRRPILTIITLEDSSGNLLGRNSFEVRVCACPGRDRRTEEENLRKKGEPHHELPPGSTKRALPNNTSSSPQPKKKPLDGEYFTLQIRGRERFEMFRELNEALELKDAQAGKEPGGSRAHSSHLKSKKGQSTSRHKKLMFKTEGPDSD

Experiment [2] has the same target. The experiment can be described thus: TOX21_p53_BLA_p3_ratio: Tox21 HCT-116 p53 Agonism Beta-lactamase Assay, Ratio, Phase 3 (AID 2283596). The method, boiled down:
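Cells were seeded at 4000/well, rested 5 h at 37C, then dosed with DMSO compound solutions (217-fold dilution) for 16 h. CCF4-AM substrate was loaded for 2 h at room temperature, and the 460/530 nm emission ratio was fitted for gain of signal versus DMSO.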

Experiment [3] has the same target. The experiment can be described thus: TOX21_p53_BLA_p5_ratio: Tox21 HCT-116 p53 Agonism Beta-lactamase Assay, Ratio, Phase 5 (AID 2283599). The method, boiled down: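 HCT-116 cells carrying a p53-inducible beta-lactamase reporter were seeded at 4000 cells/well and dosed after 5 h with compound in DMSO (217-fold dilution). After 16 h at 37C, CCF4-AM substrate was added for 2 h, and the 460/530 nm emission ratio was scored as gain-of-signal versus DMSO.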

For experiment [4] the target is unchanged. The experiment can be described thus: TOX21_p53_BLA_p4_ratio: Tox21 HCT-116 p53 Agonism Beta-lactamase Assay, Ratio, Phase 4 (AID 2283601). The gist of the method: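 HCT116 cells carrying an inducible beta-lactamase reporter were plated at 4000 cells/well, rested 5 h, then exposed to compounds in DMSO (217-fold dilution) for 16 h at 37C. CCF4-AM substrate was loaded 2 h at room temperature; 460/530 nm emission ratio scored gain-of-signal versus DMSO.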

The nature of experiment [5]: TOX21_p53_BLA_p2_viability: Viability Assessment in the Tox21 HCT-116 p53 Agonism Beta-lactamase Assay, Phase 2 (AID 2283591).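 Further: actives lower the ATP signal meaning cytotoxicity.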 The gist of the method: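 HCT-116 p53-bla cells (4000/well) rested 5 h at 37C, then received compounds in DMSO (217-fold dilution) for 16 h at 37C, 5% CO2. After the CCF4 read, CellTiter-Glo was added; ATP luminescence was read after 30 min at room temperature.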

A short description of experiment [6]: TOX21_p53_BLA_p3_viability: Viability Assessment in the Tox21 HCT-116 p53 Agonism Beta-lactamase Assay, Phase 3 (AID 2283593).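 Further: cells exposed to compound for 16 h before reading.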 The method, boiled down:
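HCT-116 cells (4000/well) rested 5 h at 37C, then got DMSO compounds by pin tool (217-fold dilution) for 16 h at 37C, 5% CO2. After the bla read, CellTiter-Glo was added and luminescence read at 30 min, room temperature.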

Experiment [7] is described as follows: TOX21_p53_BLA_p4_viability: Viability Assessment in the Tox21 HCT-116 p53 Agonism Beta-lactamase Assay, Phase 4 (AID 2283597).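 Further: hits lower the luminescence signal meaning cytotoxicity.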 The method, boiled down: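 ATP content by CellTiter-Glo luminescence, 30 min RT, read after the beta-lactamase ratio step. Cells: HCT116, 4000/well, compound added after 5 h, exposure 16 h at 37C. Signal loss = reduced viability.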

Experiment [8] can be described thus: TOX21_p53_BLA_p5_viability: Viability Assessment in the Tox21 HCT-116 p53 Agonism Beta-lactamase Assay, Phase 5 (AID 2283600). The method, boiled down: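 ATP luminescence (CellTiter-Glo, 30 min, RT) served as the viability read-out, with loss of signal indicating cytotoxicity. Compounds in DMSO were pinned at a 217-fold dilution onto 4000 cells/well and incubated 16 h, 37C.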

Where “and” joins values, the source holds several entries; their conditions need not be identical. Identical values can stand only once. Results filed as inconclusive are left out. Calls of active or inactive are those of the source. How the source made its calls: active means hit-call score of the fitted dose curve at least 0.9, where 1 is the maximum; inconclusive means response in the unintended direction; inactive means score below 0.9.

As to `Nc1ccn([C@H]2CS[C@@H](CO)O2)c(=O)n1`, the result in experiment [1], in experiment [2], in experiment [3] and in experiment [4] was inactive.

By AC50 is commonly meant the concentration giving half of the maximal activity seen. As for `CCCSc1ccc2nc(NC(=O)OC)[nH]c2c1`, the compound was classed as inactive in experiment [5], in experiment [6], in experiment [7] and in experiment [8]. The AC50 in experiment [2] was 394 nM (active) and 199 nM (active); in experiment [3] it was 373 nM (active) and 193 nM (active); in experiment [4], 339 nM (active) and 175 nM (active).

For the compound `C=C(C)C(=O)OCCOCCOCCOCCOC(=O)C(=C)C`, the compound was classed as inactive in experiment [5], in experiment [1], in experiment [6], in experiment [2], in experiment [8] and in experiment [4].

With `O=C(CC(=O)c1ccccc1)c1ccccc1`, the result in experiment [5], in experiment [6], in experiment [2], in experiment [7], in experiment [3] and in experiment [8] was inactive. Further, the result in experiment [4] was inactive.

For `CCc1cc(C(C)(C)C)c(O)c(C(C)(C)C)c1`, the compound was called inactive in experiment [5], in experiment [6], in experiment [2], in experiment [7], in experiment [3] and in experiment [4].

With `COC(C)(C)CCO`, the outcome in experiment [5], in experiment [3] and in experiment [4] was inactive.

As to `CC(C)c1ccccc1O`, the outcome in experiment [1], in experiment [6], in experiment [2] and in experiment [7] was inactive.

Consider `CCc1ccc(O)cc1`, for which the call in experiment [5], in experiment [6], in experiment [2], in experiment [7], in experiment [3] and in experiment [8] was inactive.

As for `CC(C)C[C@H](NC(=O)OCC1c2ccccc2-c2ccccc21)C(=O)O`, the result in experiment [1], in experiment [7], in experiment [3] and in experiment [8] was inactive.

Consider `CCC(Cl)C(Cl)C(Cl)CC(Cl)C(Cl)C(C)Cl` (configuration not stated), for which the outcome in experiment [5], in experiment [6], in experiment [2], in experiment [7], in experiment [3] and in experiment [4] was inactive.

On to `CCCCCCCCN1CCCC1=O`, for which the result in experiment [2], in experiment [3], in experiment [8] and in experiment [4] was inactive.

`Cc1ccc(S(=O)(=O)Oc2ccc(N=Nc3ccc(-c4ccc(N=Nc5c(O)ccc6cc(S(=O)(=O)O)cc(S(=O)(=O)O)c56)c(C)c4)cc3C)cc2)cc1`: the outcome in experiment [1], in experiment [6], in experiment [2], in experiment [7], in experiment [3] and in experiment [8] was inactive. Moreover, the outcome in experiment [4] was inactive.

On to `CCCCCCCCCCCCCCCC(=O)OC/C=C(C)/C=C/C=C(C)/C=C/C1=C(C)CCCC1(C)C`, for which the call in experiment [5], in experiment [6], in experiment [2], in experiment [8] and in experiment [4] was inactive.

On to `CCC(=O)O[C@@H]1C[C@H]2CC[C@]1(C)C2(C)C`, for which the result in experiment [2], in experiment [3] and in experiment [4] was inactive.

For the compound `COc1ccc(N)c([N+](=O)[O-])c1`, the result in experiment [6], in experiment [2], in experiment [3], in experiment [8] and in experiment [4] was inactive.
